MITF inh: blocks human microphthalmia-associated transcription factor. inhibition, % at 2.6 µM. 650,000 tested, 0.91% active. AlphaScreen MITF homodimerization, bead proximity signal; in the data active = inhibition above about 50%
GPR151 activ: activators of human GPR151. Q8TDV0. PathHunter beta-arrestin GPR151 cells, luminescence. activation, % at 11.2 µM. 650,000 tested, 1% active. AID 1508602; in the data active = activation above about 4.9%
Target sequence (Q8TDV0 whole entry, looked up): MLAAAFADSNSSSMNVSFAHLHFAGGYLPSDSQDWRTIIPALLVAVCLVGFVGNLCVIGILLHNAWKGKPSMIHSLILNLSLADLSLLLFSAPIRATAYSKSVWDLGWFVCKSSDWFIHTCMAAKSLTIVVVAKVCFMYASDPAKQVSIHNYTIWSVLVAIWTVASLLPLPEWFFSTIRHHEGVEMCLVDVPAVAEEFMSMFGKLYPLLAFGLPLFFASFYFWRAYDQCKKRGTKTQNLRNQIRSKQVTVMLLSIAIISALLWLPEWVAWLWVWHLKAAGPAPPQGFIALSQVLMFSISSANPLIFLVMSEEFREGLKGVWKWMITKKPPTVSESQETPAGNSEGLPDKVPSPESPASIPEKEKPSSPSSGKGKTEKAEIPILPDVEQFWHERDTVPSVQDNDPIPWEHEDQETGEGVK
FBW7 activator: human FBW7 E3 ligase activation, primary screen; 650,000 tested, 0.13% active; normalized activity (activation), % at 26.1 µM; AlphaScreen FBW7–phospho-cyclin E peptide binding, activator screen; in the data active = normalized activity above about 1.9%;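 note: purified mutant Fbw7 with reduced substrate affinity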
TEAD-YAP inh: TEAD-YAP interaction inhibition; HEK-TIYL cells, TEAD-Gal4/YAP UAS-luciferase luminescence; inhibition, % at 9.12 µM; 640,000 tested, 1.4% active; in the data active = inhibition above about 32%
GPR151 conf act: confirmation of human GPR151 activators | shares compounds with GPR151 activ | GPR151 PathHunter beta-arrestin cells, luminescence, 90 min; % of EA-reagent control over plate median | activation, % at 11.2 µM | 6,700 tested, under 10 active | AID 1508609;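 active = mean percent activation across replicates above the confirmation screen cutoff of 4.91%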
GPR119 counter: counter-screen for GPR151 activators: effect on human GPR119; shares compounds with GPR151 activ; GPR119 PathHunter beta-arrestin cells, luminescence, 90 min; 0 = compound-well median, 100 = enzyme-acceptor control; activation, % at 11.2 µM; 6,700 tested, 0.3% active; AID 1508611;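 active = mean percent activation in the counterscreen above 29.09%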;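 note: counterscreen on off-target GPR119 to flag nonselective hits from the GPR151 activator screen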
Of the large screens only hits and unclear results are named; the others gave an inactive call (follow-up assays come after a bar, where shown); ! = not active in a repeat. Only some compounds are listed: those with a hit (about 3.5% of all), similar ones and a draw of the others.

CCOC(=O)N1CCc2c(sc(NC(=O)C(C)(C)C)c2C(N)=O)C1	none
COCCCn1c(NC(=O)Nc2cccc(C)c2)c2ccccc2nc1=O	none
O=C(CCCC(=O)OCC(F)(F)C(F)F)Nc1ccc(Br)cc1	none
COCCNC(=O)C1CCC(CNS(=O)(=O)c2ccc(OC)cc2)CC1 (stereo not given)	GPR151 activ 6.0 | GPR151 conf act inactive | GPR119 counter inactive
Cc1cc(OCC(=O)Nc2cccnc2)cc(C)c1Br	none
Cc1csc(NC(=O)CSc2nc(-c3ccco3)nc3c2c(=O)n(C)c(=O)n3C)n1	GPR151 activ 6.6 | GPR151 conf act inactive | GPR119 counter inactive
COc1cc(C(N)=O)ccc1OCC(C)C	none
Cn1c(=O)c2c(ncn2CC(=O)N/N=C/c2ccc(C(F)(F)F)cc2)n(C)c1=O	GPR151 activ 5.6 | GPR151 conf act inactive | GPR119 counter inactive
CCO/C(C)=C/c1oc2ccc(-c3ccccc3)cc2[n+]1CCCS(=O)(=O)O	GPR151 activ 5.6 | GPR151 conf act inactive | GPR119 counter inactive
Cc1cc(C)n2nc(SCC(=O)Nc3ccccc3C(C)(C)C)nc2n1	none
O=C(O)CCCNC(=O)c1cc(=O)[nH]c(=O)[nH]1	none
Cc1ccc(NC(=O)CCNS(=O)(=O)c2ccc3[nH]c(=O)ccc3c2)cc1C	none
Cc1ccc(N2CC(C(=O)Nc3ccccc3C(=O)NC(C)C)CC2=O)cc1 (stereo not given)	GPR151 activ 6.3 | GPR151 conf act inactive | GPR119 counter inactive
Brc1cccc(Nc2nc(-c3ccccn3)cs2)c1	GPR151 activ 22 | GPR151 conf act inactive | GPR119 counter inactive
CCOC(=O)C1=CN(Cc2ccc(F)cc2)C=C(C(=O)OCC)C1c1ccc(OCc2ccccc2)c(OC)c1	GPR151 activ 14 | GPR151 conf act inactive | GPR119 counter inactive
CC(C)c1ccc(NC(=O)CSc2nc3cc4c(cc3c(=O)n2CCC2=CCCCC2)OCO4)cc1	GPR151 activ 5.9 | GPR151 conf act inactive | GPR119 counter inactive
O=C(C1CCCCC1)N1CCC(c2nc3ccccc3[nH]2)CC1	GPR151 activ 5.8 | GPR151 conf act inactive | GPR119 counter inactive
CCC(C)c1ccccc1NC(=S)NC(C)=O (stereo not given)	GPR151 activ 31.1 | GPR151 conf act inactive | GPR119 counter inactive
COc1ccc(/C(O)=C2\C(=O)C(=O)N(c3ccc(C(=O)O)cc3)C2c2ccccc2)cc1 (stereo not given)	GPR151 activ 9.3 | GPR151 conf act inactive | GPR119 counter inactive
O=C(CC1C(=O)NCCN1Cc1cccc(F)c1F)NCCCn1ccc2ccccc21 (stereo not given)	none
CCNC(=O)C(=O)NCC1CCCN1S(=O)(=O)c1ccc(C)cc1 (stereo not given)	GPR151 activ 6.2 | GPR151 conf act inactive | GPR119 counter inactive
COc1cccc(C=O)c1OC(=O)c1ccc([N+](=O)[O-])cc1Cl	none
CCCS(=O)(=O)N1CCN(Cc2ccc(OC)cc2OC)CC1	none
COc1ccc(N2C(=O)NC(=O)/C(=C\c3ccc(F)cc3)C2=O)cc1	GPR151 activ 5.5 | GPR151 conf act inactive | GPR119 counter inactive
O=C(Cn1c(-c2cnccn2)nc2ccccc21)NCCc1c[nH]c2ccccc12	none
Cc1cccc(C(=O)NNC(=O)C2CCCO2)c1 (stereo not given)	GPR151 activ 7.3 | GPR151 conf act inactive | GPR119 counter inactive
CCN1C(=O)CC(N2CCC(C(=O)N3CCOCC3)CC2)C1=O (stereo not given)	GPR151 activ 15 | GPR151 conf act inactive | GPR119 counter inactive
CC1(C)Cc2ccccc2/C(=C/C(=O)Nc2ccc([N+](=O)[O-])cc2)N1	GPR151 activ 5.5 | GPR151 conf act inactive | GPR119 counter inactive
CC(C)Cn1c(=O)[nH]c2nc(-c3cnn(C)c3)cnc21	none
CCc1ccc(NC(=O)CSc2nc3ccccc3c(=O)n2CCc2ccccc2)cc1	GPR151 activ 5.8 | GPR151 conf act inactive | GPR119 counter inactive
CCOC(=O)c1c(NC(=O)CSc2nnc(-c3ccco3)o2)sc(C)c1C	GPR151 activ 5.1 | GPR151 conf act inactive | GPR119 counter inactive
CC(=O)c1ccc(NC(=O)c2noc3c2CCc2ccccc2-3)cc1	none
O=C1N[C@@H](Cc2cnc[nH]2)C(=O)N2CCN(C(=O)c3ccc(F)cc3)C[C@H]12	GPR151 activ 6.0 | GPR151 conf act inactive | GPR119 counter inactive
CS(=O)(=O)Nc1ccc(-c2ccnc(Nc3cccc(S(N)(=O)=O)c3)n2)cc1	none
COc1ccc(CNC(=O)C2CCN(C(=O)c3ccc(Br)cc3)CC2)cc1	GPR151 activ 6.4 | GPR151 conf act inactive | GPR119 counter inactive
C/C(=N\NC(=O)CCc1c(C)n[nH]c1C)c1ccc(Br)cc1	none
O=C(CCCn1c2ccccc2c(=O)c2ccccc21)Nc1ccccc1F	none
COC(=O)c1cc([N+](=O)[O-])c(C(=O)OC)cc1Oc1ccc(Cl)cc1	GPR151 activ 6.4 | GPR151 conf act inactive | GPR119 counter inactive
COc1ccc(/C=C2\C(=O)N(c3ccc(Cl)c(C(=O)O)c3)N=C2C)cc1OC	GPR151 activ 5.7 | GPR151 conf act inactive | GPR119 counter inactive
O=C(COc1ccccc1Cl)NC1CCCCCC1	GPR151 activ 4.9 | GPR151 conf act inactive | GPR119 counter inactive
CC1CCC2(CC1)NC(=O)N(CC(=O)NC(=O)NCc1ccccc1)C2=O (stereo not given)	GPR151 activ 5.5 | GPR151 conf act inactive | GPR119 counter inactive
NC(=O)/C(=C/c1cccc([N+](=O)[O-])c1)NC(=O)c1ccco1	GPR151 activ 6.8 | GPR151 conf act inactive | GPR119 counter inactive
Cc1cccnc1CCNC(=O)c1cc(COc2ccc3ncccc3c2)on1	none
COC(=O)c1ccccc1NC(=O)CCCCCN1C(=O)c2cccc3cccc(c23)C1=O	none
COc1ccc(N/C(C)=C/C(=O)c2ccc(C)o2)c(OC)c1	none
COc1ccc(/C=N/Nc2ccc([N+](=O)[O-])cc2[N+](=O)[O-])c(O)c1	none
Cc1cc(OCC(=O)NCC(C)CN(C)C)ccc1Cl (stereo not given)	GPR151 activ 5.8 | GPR151 conf act inactive | GPR119 counter inactive
O=C(CCN1c2ccccc2Sc2ccccc21)N1CCOCC1	GPR151 activ 5.8 | GPR151 conf act inactive | GPR119 counter inactive
O=C(NCc1ccc(F)cc1)c1cc2ccccc2oc1=O	none
CCOc1ccc(Br)cc1/C=N\NC(=O)c1cc(C)[nH]n1	GPR151 activ 7.1 | GPR151 conf act inactive | GPR119 counter inactive
O=C(NCc1ccccc1F)c1cc2cc(Br)ccc2oc1=O	GPR151 activ 5.9 | GPR151 conf act inactive | GPR119 counter inactive
